CYP2C9 act = activators of human CYP2C9; P11712; recombinant CYP2C9, luciferin-H conversion, luminescence; active compounds read high; factor 1 = untreated enzyme, 0 = blocked; activation factor at 5 µM; actives 1.4% (n = 96,000);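 active means activation factor of 2 or more for CYP2C9 at a 5 µM dose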;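 further: 0 = sulfaphenazole-blocked wells and 1 = vehicle-only wells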
CYP2C19 activ = increases human CYP2C19 enzyme activity | 96,000 tested, under 10 active | P33261 | recombinant CYP2C19, luciferin-H EGE luminescence; active compounds read high; 0 = fully inhibited enzyme, 1 = untreated enzyme | activation factor at 5 µM;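 active means activation factor of at least 2 at 5 µM in the primary screen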;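 further: 0 = wells with 2.5 mM tranylcypromine and 1 = vehicle-only wells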
Target sequence (P33261 whole entry, looked up): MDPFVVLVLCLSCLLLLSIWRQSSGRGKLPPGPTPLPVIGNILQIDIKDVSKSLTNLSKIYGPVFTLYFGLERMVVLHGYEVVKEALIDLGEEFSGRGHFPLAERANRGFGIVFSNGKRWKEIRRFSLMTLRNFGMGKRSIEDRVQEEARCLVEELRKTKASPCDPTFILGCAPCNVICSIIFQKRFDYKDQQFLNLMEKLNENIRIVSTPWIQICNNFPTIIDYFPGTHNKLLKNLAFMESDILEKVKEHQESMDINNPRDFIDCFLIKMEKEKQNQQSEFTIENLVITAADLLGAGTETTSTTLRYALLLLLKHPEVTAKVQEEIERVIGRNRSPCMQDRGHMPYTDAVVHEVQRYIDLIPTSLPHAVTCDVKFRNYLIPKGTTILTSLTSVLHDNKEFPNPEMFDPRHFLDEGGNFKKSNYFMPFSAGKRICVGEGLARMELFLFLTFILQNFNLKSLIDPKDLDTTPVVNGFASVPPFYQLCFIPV
CYP2C9 inh = human CYP2C9 inhibition; CYP2C9 Supersomes, luciferin-H conversion, luminescence; inhibition, % at 5 µM; AID 777; actives 20% (n = 96,000); P11712;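 active means blocking of liver enzyme CYP2C9 beyond about 50% at 5 µM, limit read from the data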
Cav3 T inh = inhibitors of human Cav3.2 T-type calcium channel; O95180; Cav3.2-expressing cells, Fluo-4 calcium fluorescence FDSS; active compounds read low; B-score at 10 µM; actives 4% (n = 100,000); AID 449739;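 active means single-dose well whose peak fluorescence ratio is a statistical outlier from its plate by either plate-standardised score or position-corrected B-score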
CYP2C19 inh = inhibitors of human CYP2C19. P33261. AID 778. inhibition, % at 5 µM. CYP2C19 Supersomes, luciferin-H EGE luminescence, 30 min. actives 21% (n = 96,000);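 active means CYP2C19 inhibition above a set limit at 5 µM in the primary screen, cut at about 50% in these data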;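 further: plate controls were negative control wells for no effect and 2.5 mM tranylcypromine positive control for full effect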
* hit, by the source's call. Only some compounds are listed: those with a hit (about 27% of all), similar ones and a draw of the others.

Results for O=C(c1ccc(COc2ccc(Cl)cc2)o1)N1CCN(Cc2ccc3c(c2)OCO3)CC1 ?
CYP2C9 act: 0.4; CYP2C19 activ: 0.8; CYP2C9 inh: 62*; Cav3 T inh: -3.3; CYP2C19 inh: 16

How did C=CCn1c(-c2ccoc2)n[nH]c1=S do in these assays?
CYP2C9 act: 1.1; CYP2C19 activ: 1; CYP2C9 inh: -10; CYP2C19 inh: 5

What do the screens show for `CCn1cc(C(=O)O)c(=O)c2cnc(N3CCN(C(=O)Nc4cccc5ccccc45)CC3)nc21`?
CYP2C9 act: 1; CYP2C19 activ: 1; CYP2C9 inh: 0; CYP2C19 inh: 4

Results for Cc1ccc(NC(=O)CSc2nnc(-c3ccncc3)o2)cc1 ?
CYP2C9 act: 0.5; CYP2C19 activ: 0; CYP2C9 inh: 51*; CYP2C19 inh: 98*

How did COc1ccc(C(c2nnnn2C2CCCC2)N2CCN(C3CCCC3)CC2)cc1OC (stereo unspecified) do in these assays?
CYP2C9 act: 1; CYP2C19 activ: 1; CYP2C9 inh: -4; Cav3 T inh: -0.17; CYP2C19 inh: 5

What do the screens show for `Nc1nc(SCc2c(F)cccc2Cl)[nH]c(=O)c1-c1ccccc1`?
CYP2C9 act: 1; CYP2C19 activ: 1; CYP2C9 inh: -1; Cav3 T inh: 0.34; CYP2C19 inh: -1

How did c1ccc(-c2ccc(-c3nc(-c4ccncc4)no3)cc2)cc1 do in these assays?
CYP2C9 act: 0.3; CYP2C19 activ: 0.2; CYP2C9 inh: 72*; Cav3 T inh: -0.75; CYP2C19 inh: 80*

What do the screens show for `O=C(CN(Cc1ccco1)C(=O)CNS(=O)(=O)c1ccccc1)NCc1ccc(F)cc1`?
CYP2C9 act: 0.4; CYP2C19 activ: 0.4; CYP2C9 inh: 62*; Cav3 T inh: -0.96; CYP2C19 inh: 61*

Results for Fc1ccc(CN2CCCCCCC2)cc1F ?
CYP2C9 act: 0.9; CYP2C19 activ: 0.7; CYP2C9 inh: 6; Cav3 T inh: -0.24; CYP2C19 inh: 27

How did O=C(COC(=O)c1ccc(Br)o1)NCC1CCCO1 (stereo unspecified) do in these assays?
CYP2C9 act: 0.9; CYP2C19 activ: 1; CYP2C9 inh: 5; Cav3 T inh: -0.85; CYP2C19 inh: 3

How did Cn1nc(C(F)(F)F)c(C#N)c1N1CCN(c2ccccc2F)CC1 do in these assays?
CYP2C9 act: 0.8; CYP2C19 activ: 1.1; CYP2C9 inh: 21; Cav3 T inh: 0.027; CYP2C19 inh: -9

What do the screens show for `C(=N\Nc1nc(Nc2ccccc2)nc(N2CCOCC2)n1)/c1c[nH]c2ccccc12`?
CYP2C9 act: 0.1; CYP2C19 activ: 0; CYP2C9 inh: 88*; Cav3 T inh: -0.34; CYP2C19 inh: 100*

How did CCC(=O)c1ccc(OCc2ccc(C(=O)OC)cc2)c(OC)c1 do in these assays?
CYP2C9 act: 1.1; CYP2C19 activ: 1.1; CYP2C9 inh: -7; Cav3 T inh: 0.54; CYP2C19 inh: -10

How did c1ccc(Nc2nc(-c3cccs3)cs2)nc1 do in these assays?
Cav3 T inh: -5*

How did Cc1c(C=O)cnn1CCC(=O)O do in these assays?
Cav3 T inh: -0.26

Results for CCc1ccc(-n2c(SCc3c(C)noc3C)nnc2-c2ccncc2)cc1 ?
CYP2C9 act: 0.4; CYP2C19 activ: 0.3; CYP2C9 inh: 58*; Cav3 T inh: 0.96; CYP2C19 inh: 73*

What do the screens show for `CCOC(=O)C(CCCOc1ccccc1C)C(=O)OCC`?
CYP2C9 act: 0.5; CYP2C19 activ: 0.8; CYP2C9 inh: 47; Cav3 T inh: -1.5; CYP2C19 inh: 16

What do the screens show for `Cc1ccc(/C=N/Nc2cccc3cccnc23)c(O)c1`?
CYP2C9 act: 1.1; CYP2C19 activ: 1.1; CYP2C9 inh: -10; Cav3 T inh: -0.075; CYP2C19 inh: -6

Results for CC(C)Oc1ccc(C(CC(=O)O)NC(=O)c2cccs2)cc1 (stereo unspecified) ?
CYP2C9 act: 0.5; CYP2C19 activ: 1.1; CYP2C9 inh: 55*; Cav3 T inh: 0.53; CYP2C19 inh: -7

What do the screens show for `Cc1oc(CC(C)C)cc1C(=O)Nc1ccc(C(=O)O)cc1`?
CYP2C9 act: 1; CYP2C19 activ: 1; CYP2C9 inh: 2; Cav3 T inh: 1.3; CYP2C19 inh: -1
